# In PubChem BioAssay (Tox21):
# Results filed as inconclusive are left out. Values without a mark were called inactive. Active and inactive are the calls of the source. Calls come from the whole dose curve; as a rule, active = well fitted activation curve with a large enough effect in the repeat runs; inconclusive = weak or mixed curves; inactive = flat fitted curve, though single readings scatter.
# Assay: A CellTox Green Cytotoxicity Assay to monitor cytotoxicity in HepG2 cells - 16 hour (AID 1224876); note: nearly all actives have a fitted effect of over 45% in size
# Details: CellTox Green fluorescence; series mostly up to 76.8 µM; cytotoxicity increase: at the top concentration
# Text: National Center for Advancing Translational Sciences [NCATS]
# NIH Chemical Genomics Center [NCGC]
# U.S. Environmental Protection Agency [EPA]
# National Institutes of Environmental Health Sciences [NIEHS]
# National Toxicology Program [NTP]
# Cell-based models are critical for drug discovery. Determining the natural cytotoxic effects resulting from test compounds is an essential research activity. A CellTox Green Cytotoxicity Assay to monitor cytotoxicity in real time of continues cell culture during 40 hours of the compound treatment was used to screen Tox21 10K library compounds in HepG2 cells. CellTox Green Cytotoxicity Assay is a nonlytic, homogeneous, biofluorescent method to measure cytotoxicity in cell culture after experimental manipulation. The assay system uses a proprietary asymmetric cyanine dye that is excluded from viable cells but preferentially stains the dead cell's DNA. […] Viable cells produce no appreciable increases in fluorescence. Therefore, the fluorescence signal produced by the binding interaction with dead cell DNA is proportional to cytotoxicity.
# The mixture of HepG2 cell suspension and reagents were dispensed at 600cells/6 ul/well in 1536-well tissue culture treated black solid bottom plates using a Multidrop dispenser. After the assay plates were incubated at a 37 C/5% CO2 incubator for 5 hours, 23 nL of compounds dissolved in DMSO, positive and negative controls was transferred to the assay plate by a pintool work station. The plates were incubated at 37 C for 40 hours. The fluorescence intensity were measured at 0h, 8h, 16h, 24h, 32h and 40h time points using ViewLux plate reader during compound treatment.
# % is set by controls: 0 for no effect and ±100 for the full control effect; potency is the fitted concentration of half-maximal effect.
SMILES,cytotoxicity increase,Potency
CCOC(OCC)C(=O)c1ccccc1,0.726%,
COC(=O)NCCC[Si](OC)(OC)OC,-13%,
NC(=O)C(=O)N/N=C/c1ccc([N+](=O)[O-])o1,-8.74% [at 35.3 µM],
CCCCCCCC(OC)OC,-0.743% [at 35.3 µM],
O=C(O)c1cccc(Cl)n1,24.8%,
O=C1OC(=O)c2ccc3c4c(ccc1c24)C(=O)OC3=O,-2.87%,
Cc1cc2c(C(C)C)c(O)c(O)c(C=O)c2c(O)c1-c1c(C)cc2c(C(C)C)c(O)c(O)c(C=O)c2c1O,13.4% [at 35.3 µM],
CCN(CC)CCNc1ccc(CO)c2sc3ccccc3c(=O)c12,,16.9 µM (active)
COc1ccc(-n2nc(CCC(=O)N(C)O)cc2-c2ccc(Cl)cc2)cc1,25.4% [at 35.3 µM],
Cc1cc(=O)[nH]c(=O)[nH]1,-4.77%,
CC(=O)Nc1ccc(O)cc1,,inactive
COc1ccccc1C=O,0.443%,
CC(COC(=O)c1ccccc1)OC(=O)c1ccccc1 (stereo not given),-8.17%,
CCCC(C)CCC(C)=O (stereo not given),2.15%,
CC(C)CCOCCC(C)C,-11.3%,
CCCCCCCCCCOCC(O)CN (stereo not given),,19 µM (active)
CC(=O)OC1CCCCC1,-3.7%,
C[n+]1c2cc(N)ccc2cc2ccc(N)cc21 (tested in a mixture with another compound),,23.9 µM (active)
CCC1(c2cnc[nH]2)Cc2ccccc2C1,-3.14% [at 35.3 µM],
CC(C)c1ccccc1N,3.81%,

SMILES,cytotoxicity increase,Potency
C=CC(=C)CCC=C(C)C,-7.73%,
CC=O,,57.5 µM (active)
CCCCCCCC/C=C\CCCCCCCC(=O)NCc1ccc(O)c(OC)c1,-0.0795% [at 35.3 µM],
Clc1cc(Cl)c(-c2c(Cl)c(Cl)cc(Cl)c2Cl)cc1Cl,-11.9% [at 35.3 µM],
CC(=O)Oc1ccc(C2(c3ccc(OC(C)=O)cc3)C(=O)Nc3ccccc32)cc1,0.583% [at 35.3 µM],
C/C=C/c1ccc(OC)c(OC)c1,0.421%,
Cc1cn[nH]c1,2.06% [at 35.3 µM],
O=C1c2c(O)ccc(O)c2C(=O)c2c(NCCNCCO)ccc(NCCNCCO)c21,-62.4% [at 35.3 µM],
C=CC(=C)CC/C=C(\C)CCC=C(C)C,1.01% [at 15.8 µM],
O=S(=O)(O)CCCN1CCOCC1,-11.6%,
c1cc(OCC2CO2)cc(OCC2CO2)c1 (stereo not given),0.889%,
CCC1CCCCC1,-10.5%,
CCOC(=O)COc1ccc(C)cc1,10%,
CCc1cccc(CC)c1NC(=O)C(=O)O,10.7%,
CCN(CC)c1cccc(C)c1,-5.31%,
Oc1ccc(-c2ccc(O)cc2)cc1,6.52%,
Cc1cc(C)c(C=O)c(C)c1,-8.88%,
CCCCCCCCCCCCCC[n+]1ccccc1,,19.5 µM (active)
CCCCCCCCCCc1ccccc1,0.792%,
O=C=NCc1cccc(CN=C=O)c1,2.28% [at 15.8 µM],
